In ChEMBL document CHEMBL3988442, “University of Dundee, Small-Polar-MMV Screening Library” (2021):

molecular target: Chromo domain-containing protein 1 (Saccharomyces cerevisiae (strain ATCC 204508 / S288c) (Baker's yeast)) (UniProt P32657); assay: ScCHD-1 Enzyme Inhibition Assay; type: functional; design: scale not given: in the data most compounds retested in dose-response had high values; conditions: 30 µM
Sequence (P32657 whole entry, the tested form may be a part): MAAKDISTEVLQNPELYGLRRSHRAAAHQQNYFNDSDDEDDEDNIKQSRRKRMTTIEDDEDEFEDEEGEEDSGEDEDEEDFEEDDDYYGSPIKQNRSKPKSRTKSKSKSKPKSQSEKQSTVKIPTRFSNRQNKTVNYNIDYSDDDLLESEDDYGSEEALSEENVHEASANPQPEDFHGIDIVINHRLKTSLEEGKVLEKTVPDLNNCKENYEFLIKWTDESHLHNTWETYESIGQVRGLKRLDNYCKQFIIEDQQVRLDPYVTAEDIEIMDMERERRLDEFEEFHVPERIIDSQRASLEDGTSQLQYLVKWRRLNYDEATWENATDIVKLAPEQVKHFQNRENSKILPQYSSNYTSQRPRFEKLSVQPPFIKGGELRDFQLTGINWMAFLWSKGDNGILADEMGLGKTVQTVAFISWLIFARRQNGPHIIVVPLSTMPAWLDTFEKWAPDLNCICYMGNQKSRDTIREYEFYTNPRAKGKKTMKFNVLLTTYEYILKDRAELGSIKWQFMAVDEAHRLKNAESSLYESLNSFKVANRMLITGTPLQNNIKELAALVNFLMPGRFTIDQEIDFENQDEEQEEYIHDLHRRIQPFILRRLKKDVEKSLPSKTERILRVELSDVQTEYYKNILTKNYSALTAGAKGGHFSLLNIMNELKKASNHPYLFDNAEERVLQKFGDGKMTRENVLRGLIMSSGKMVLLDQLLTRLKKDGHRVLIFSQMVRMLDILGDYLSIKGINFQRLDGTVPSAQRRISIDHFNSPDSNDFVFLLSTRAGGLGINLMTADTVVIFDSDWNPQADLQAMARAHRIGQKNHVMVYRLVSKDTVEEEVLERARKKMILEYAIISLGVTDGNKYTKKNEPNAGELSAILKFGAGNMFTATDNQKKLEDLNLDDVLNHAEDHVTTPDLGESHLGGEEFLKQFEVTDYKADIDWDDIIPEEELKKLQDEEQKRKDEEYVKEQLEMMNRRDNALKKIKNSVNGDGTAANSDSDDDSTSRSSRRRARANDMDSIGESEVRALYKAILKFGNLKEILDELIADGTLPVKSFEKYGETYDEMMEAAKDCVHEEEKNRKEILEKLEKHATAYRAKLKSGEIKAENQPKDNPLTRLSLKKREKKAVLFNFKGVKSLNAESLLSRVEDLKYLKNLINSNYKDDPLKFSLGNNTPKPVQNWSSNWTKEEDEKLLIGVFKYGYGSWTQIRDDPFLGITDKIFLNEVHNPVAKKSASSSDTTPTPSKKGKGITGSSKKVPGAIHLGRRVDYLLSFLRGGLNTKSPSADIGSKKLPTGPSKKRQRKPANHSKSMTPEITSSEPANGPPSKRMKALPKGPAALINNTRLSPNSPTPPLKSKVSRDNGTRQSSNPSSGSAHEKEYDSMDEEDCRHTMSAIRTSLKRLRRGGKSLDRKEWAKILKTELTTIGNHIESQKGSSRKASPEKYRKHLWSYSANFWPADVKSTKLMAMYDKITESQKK

| Structure (SMILES) | Percent Effect |
| --- | --- |
| CC(C)OCc1ncn2c1CN(Cc1ccc(F)cc1)CCC2 | -0.808% |
| Fc1cnc(N2C[C@H]3CCC[C@@]3(COc3ccccn3)C2)nc1 | -5.06% |
| CCS(=O)(=O)N1CCC2(CCCN(Cc3cc(OC)ccc3F)C2)C1 (stereo not given) | -4.39% |
| COC(=O)c1ccc(C(=O)NS(=O)(=O)c2cncc(Br)c2)cc1 | -0.393% |
| COc1c(CNC(c2nccn2C)C(C)C)c(C)nn1C (stereo not given) | 4.67% |
| CC(C)c1nc(CN(C)CC2CCN(CCO)CC2)no1 | -3.71% |
| c1ccc2c(N3CCCC3Cn3cccn3)ncnc2c1 (stereo not given) | -8.26% |
| CCOc1ccc(N2CCCN=C2NC(=O)c2ccccc2C)cc1 | 106% |
| Cc1csc(N2CCN(C(=O)CCc3ccccn3)CC2)n1 | -12.7% |
| COc1ccc(Cc2nnc(SC)o2)cc1OC | -3.69% |
| Cn1ncc2c(NCCOc3ccc(F)cc3)nc(C3CCCC3)nc21 | -3.29% |
| COCC1c2c(cnn2C)CCN1Cc1ccoc1 (stereo not given) | 2.42% |
| CC(=O)Nc1nc(CN2CCCCC2Cn2cccn2)cs1 (stereo not given) | -6.41% |
| O=C(NCC1CC1)c1nc(COc2ccc3c(c2)OCO3)no1 | -6.83% |
| Cc1nccc(-c2cccc(NCC(=O)N3CCNC3=O)c2)n1 | -9.15% |
| Cc1ccc(CN2CC3(CCN(C(=O)c4cscn4)C3)C2)s1 | -1.23% |
| CCCc1nc(CN2CCOC(Cn3cncn3)C2)no1 (stereo not given) | -24.9% |
| Cc1nn(C)c(C)c1CNC1CCOc2ccccc21 (stereo not given) | -2.87% |
| Cc1noc2nc(C3CCN(Cc4cccnc4)CC3)cc(C(F)F)c12 | 1.36% |
| COc1cc(OC)c(C2Nc3cc(Cl)ccc3C3=NCCN32)cc1OC (stereo not given) | -5.67% |
